For seven compounds, growth results are on record in PubChem BioAssay (NCI).

The panel holds about 83,000 compounds, 20% with a hit somewhere; the sample as a whole holds those more often.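 Note: values are percent growth. 100 is the growth of untreated cells, values between 100 and 0 indicate rising inhibition; between -100 and 0 indicates cell death.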 Values without a mark were called inactive. Activity calls are given as the source filed them. Rule for the calls: active = growth percent below 10; inactive = the rest.

Test systems include NCI-H23 lung; NCI-H226 lung; NCI-H322M lung; HOP-62 NSCLC; NCI-H460 lung; HOP-92 NSCLC; NCI-H522 lung; 786-0 renal; COLO 205 colon; DU-145 prostate; K-562 leukemia; MALME-3M melanoma; MDA-MB-231 breast; RXF 393 renal; SF-268 CNS; SF-295 CNS; SF-539 CNS; UACC-257 melanoma; M14 melanoma; A549/ATCC NSCLC.
Holding throughout (experiment): NCI-60 one-dose screen, 48 h (100 = growth as untreated, 0 = no growth, -100 = all killed)
What all share (conditions): 10 µM unless noted

With `CC(=O)O[C@@H]1C[C@]2(C(C)C)O[C@@]1(C)[C@@H]1CCC(C)=C1[C@@H]2OC(=O)/C=C/c1ccccc1`, the growth is 95.3% in the assay on NCI-H23 lung; 66.2% in the assay on NCI-H226 lung; 93.4% in the assay on NCI-H322M lung; 90.6% in the assay with HOP-62 NSCLC; 94.2% in the assay on NCI-H460 lung; 72.8% in the assay on HOP-92 NSCLC. Further, the growth is 73.3% in the assay with NCI-H522 lung; 87.6% in the assay on 786-0 renal; 94.1% in the assay with COLO 205 colon; 101% in the assay on DU-145 prostate; 81.7% in the assay with K-562 leukemia; 86.4% in the assay on MALME-3M melanoma. For the same compound, the growth is 84.1% with MDA-MB-231 breast; 30.8% in the assay with RXF 393 renal; 80.8% in the assay with SF-268 CNS; 92.1% with SF-295 CNS; 101% in the assay on SF-539 CNS; 90.5% in the assay on UACC-257 melanoma. Further, the growth in the assay with M14 melanoma is 93.6%.
Take `CCCNC(=O)Nc1ccc2cc3ccc(NC(=O)NCCC)cc3nc2c1`: the growth in the assay with NCI-H23 lung is 86.4%; with NCI-H226 lung, 90.7%; in the assay with NCI-H322M lung, 100%; in the assay on HOP-62 NSCLC, 81.8%; with NCI-H460 lung it was 104%; in the assay on HOP-92 NSCLC, 79.2%. Moreover, the growth was 79% in the assay on NCI-H522 lung; 82.3% with 786-0 renal; 99.3% in the assay on COLO 205 colon; 118% in the assay on DU-145 prostate; 60.8% with K-562 leukemia; 79.1% in the assay with MALME-3M melanoma. Besides, the growth with MDA-MB-231 breast is 98.8%; in the assay on RXF 393 renal, 77.7%; in the assay on SF-268 CNS, 84.3%; with SF-295 CNS, 115%; in the assay with SF-539 CNS, 66.5%; with UACC-257 melanoma it was 87.5%. In addition, the growth in the assay on M14 melanoma is 89.1%.
Take `COc1ccccc1CNc1c2ccccc2nc2ccccc12`: the growth with NCI-H23 lung was 30.9%; with NCI-H226 lung, 39.9%; with NCI-H322M lung, 48.6%; in the assay with HOP-62 NSCLC it was 44.5%; in the assay with NCI-H460 lung it was 10.2%; with HOP-92 NSCLC, 18.2%. Also, the growth was 62.4% with NCI-H522 lung; 39.3% in the assay on 786-0 renal; 12.8% in the assay with COLO 205 colon; 50.5% in the assay on DU-145 prostate; 10.1% with K-562 leukemia; 45.9% in the assay on MALME-3M melanoma. For the same compound, the growth in the assay with MDA-MB-231 breast was 57.6%; in the assay on RXF 393 renal, 30.6%; in the assay on SF-268 CNS, 65.1%; in the assay on SF-295 CNS, 37.4%; in the assay on SF-539 CNS, 21.2%; with UACC-257 melanoma, 64.1%. Moreover, in the assay on M14 melanoma, the growth is 40.8%.
As for `Cc1ccc(C(=O)c2ccc(CC(=O)N/N=C/c3ccccc3O)n2C)cc1`, the growth is 82.9% in the assay on NCI-H23 lung; 97% in the assay on NCI-H226 lung; 78.9% with NCI-H322M lung; 76% with HOP-62 NSCLC; 76.6% in the assay with NCI-H460 lung; 98.6% with HOP-92 NSCLC. Moreover, the growth in the assay with NCI-H522 lung was 75.2%; with 786-0 renal, 96.8%; with COLO 205 colon, 101%; in the assay on DU-145 prostate, 89.6%; in the assay on K-562 leukemia it was 84.2%; with MALME-3M melanoma it was 91.4%. Moreover, the growth with MDA-MB-231 breast is 82.6%; in the assay on RXF 393 renal, 89.6%; with SF-268 CNS, 70.9%; in the assay with SF-295 CNS, 97.7%; with SF-539 CNS it was 89.1%; in the assay with UACC-257 melanoma it was 95.3%. In addition, in the assay with M14 melanoma, the growth was 82.9%.
For `COc1ccc(-c2noc(C(=O)O)c2-c2cc(OC)c(OC)c(OC)c2)cc1`, the growth was 39.9% with NCI-H23 lung; 54.1% with NCI-H226 lung; 48.9% with NCI-H322M lung; 36.6% with HOP-62 NSCLC; 14.8% in the assay with NCI-H460 lung; 54.9% with HOP-92 NSCLC. In addition, the growth in the assay on NCI-H522 lung was 17.3%; with A549/ATCC NSCLC, 43.4%; with 786-0 renal it was 33.1%; with DU-145 prostate, 36.1%; with K-562 leukemia it was 12.6%; in the assay with MALME-3M melanoma, 52.8%. The growth with MDA-MB-231 breast is 57.1%; in the assay on RXF 393 renal, 21.2%; in the assay with SF-268 CNS, 40.5%; in the assay with SF-295 CNS, 13.5%; with SF-539 CNS, 3.15% (active); with UACC-257 melanoma, 45.4%. Besides, the growth in the assay on M14 melanoma is 11.7%.
On to `COc1ccc(NC2=C(I)C(=O)c3ncccc3C2=O)cc1`, for which the growth was -43.7% (active) with NCI-H23 lung; 82.2% with NCI-H226 lung; 17.4% in the assay with NCI-H322M lung; -62% (active) in the assay on HOP-62 NSCLC; -57.2% (active) in the assay on NCI-H460 lung; 75.3% in the assay on HOP-92 NSCLC. Further, the growth with NCI-H522 lung was -69.4% (active); with 786-0 renal, 11.3%; in the assay with COLO 205 colon, -53.7% (active); in the assay on DU-145 prostate, -84.2% (active); in the assay with K-562 leukemia, 2.18% (active); in the assay with MALME-3M melanoma, -98.2% (active). The growth in the assay with MDA-MB-231 breast is -11.8% (active); with RXF 393 renal it was 33%; in the assay with SF-268 CNS it was 14.7%; with SF-295 CNS it was 8.7% (active); in the assay with SF-539 CNS, -30% (active); in the assay on UACC-257 melanoma, 15.9%. Besides, in the assay with M14 melanoma, the growth is -65.7% (active).
`CC(=O)O[C@H]1CC2CCC3C(CC[C@@]4(C)C3C[C@H]([N+]3(C)CCCCC3)[C@@H]4OC(C)=O)[C@@]2(C)C[C@@H]1N1CCCCC1` (stereo partly drawn): the growth is 102% with NCI-H23 lung; 106% in the assay on NCI-H226 lung; 110% with NCI-H322M lung; 114% with HOP-62 NSCLC; 111% with NCI-H460 lung; 86.5% in the assay with HOP-92 NSCLC. The growth with NCI-H522 lung was 95.8%; in the assay on 786-0 renal it was 106%; in the assay on COLO 205 colon it was 104%; in the assay on DU-145 prostate, 120%; in the assay on K-562 leukemia, 104%; with MALME-3M melanoma it was 121%. The growth was 91% with MDA-MB-231 breast; 113% in the assay on RXF 393 renal; 115% in the assay on SF-268 CNS; 96.4% in the assay on SF-295 CNS; 110% in the assay with SF-539 CNS; 98% with UACC-257 melanoma. In addition, the growth with M14 melanoma was 106%.
